Potency data for 15 compounds are collected here from PubChem BioAssay AID602293 (National Center for Advancing Translational Sciences (NCATS), 2012).

About 30 (2%) of roughly 1,300 compounds were called active. Entries that show only a call come without a potency. Inconclusive results (about 10%) are left out. The call rests on the fitted dose curve; in most records, active means well fitted inhibition curve with a large enough effect; inconclusive means small, poorly fitted or top-dose-only effect; inactive means flat fitted curve, though single readings scatter. Many of the other results were omitted from the sample, so actives are more common in it than they were.
Potency means the concentration at half of the fitted maximal effect.

The nature of the test: qHTS for antagonists of the Thyroid Stimulation Hormone Receptor: Hit Validation in HTRF Activity in a Luteinizing Hormone Receptor Cell Line. The conditions noted are these: LHR-expressing cell line, cAMP HTRF, antagonist mode; series mostly up to 58 µM. The text has this:
The thyroid-stimulating hormone receptor (TSHR) is a member of the 7 trans-membrane-spanning receptor (7TMR) family of cell surface receptors. TSHR-mediated hyperthyroidism is important in thyroid pathology. The development of small molecule antagonists of TSHR may lead to therapeutic approaches for TSHR-mediated hyperthyroidism caused by constitutively activating mutations or stimulating auto-antibodies associated with Graves' disease. Graves' disease is the leading cause of hyperthyroidism and is caused by autoantibodies that stimulate TSHR (TsAbs) causing thyroid growth and unregulated overproduction of thyroid hormones and existing treatments have liabilities (agranulocytosis). In addition, TSHRs are known to be expressed in multiple extrathyroidal tissues including bone, brain, kidney, testis, fat and cells of the immune system but the role of the TSHR in these tissues is not clear. Therefore, TSHR antagonists/inverse agonists could be used as probes of extrathyroidal TSHR function. Finally, TSHR inverse agonists, which are a subclass of antagonists that inhibit agonist-independent (or basal or constitutive) TSHR signaling, could be used to inhibit TSH-independent signaling in patients with recurrent or metastatic thyroid cancer who are receiving thyroid hormone to suppress TSH.
In collaboration between scientist from the NCGC and the NIDDK, a miniaturized HTRF high-throughput screen was developed. It's a cell based assay, where an anti cAMP antibody contains a fluorescent cryptate tag (excitation 337 nm; emission 620 nm) and the acceptor is cAMP-d2 (excitation 620 nm; emission 665 nm). When antibody and cAMP-d2 interact and are excited by a 337 nm light, a FRET occurs resulting in emission at 665 nm. The assay is competition between cAMP-d2 and cAMP (from the cell lysate). The homogeneous protocol allows for one step dispense after stimulation that is automation friendly. In order to confirm specificity of the compounds to the TSHR, a confirmatory assay was conducted on a similar family member, the Luteinizing Hormone (LH) receptor, transfected into a HEK 293 cell line, using an orthogonal detection technology to measure cAMP stimulation: antibody-based Homogeneous Time Resolved Fluorescence (HTRF).
NIH Chemical Genomics Center [NCGC]
NIH Molecular Libraries Probe Centers Network [MLPCN]
Assay Provider: Marvin Gershengorn, NIDDK
Homogeneous Time Resolved Fluorescence (HTRF) cAMP Assay. HEK 293 cells stably transfected with a vector containing the LH receptor and maintained under hygromycin selection were obtained from the laboratory of Dr. Marvin Gershengorn. Compounds were assayed using a HTRF cAMP detection kit (Cisbio) on the LH receptor transfected cell line. Briefly, 750 cells were plated in 2.5 ul/well of complete media (DMEM containing 10 % FCS, and 100 uM RO 20-1724) in 1536 well solid bottom white plates and 23 nl/well compound in DMSO solution or controls was added. Following 30 minute incubation at room temperature, 2.5 ul/well of labeled d2 cAMP and 2.5 ul/well of anti-cAMP antibody (both diluted 1:20 in lysis buffer) were added to each well using a flying reagent dispenser (Aurora Discovery, San Diego) . Plates were measured using the Envision plate reader (PerkinElmer, Boston, MA) with excitation at 330 nm and emissions of 615 nm and 660 nm.
On to `Cc1ccc(-c2cc(-c3ccccc3)cc(-c3ccccc3)[n+]2-c2ccccc2)cc1`, for which the Potency is 42.6 µM (active).
With `Cc1ccc(C[n+]2c(-c3ccc(C)cc3)cc(-c3ccc(C)cc3)cc2-c2ccc(C)cc2)cc1`, the Potency is 37.9 µM (active).
In the case of `Oc1ccc(-[n+]2c(-c3ccccc3)cc(-c3ccccc3)cc2-c2ccccc2)cc1`, the Potency was 39.8 µM (active).
Consider `COc1ccc(-[n+]2c(-c3ccccc3)cc(-c3ccc(C)cc3)cc2-c2ccccc2)cc1`, for which the Potency entry was “inactive”.
In the case of `OCC[n+]1c2ccccc2nc2ccc(N3CCOCC3)cc21`, the Potency result is “inactive”.
For `COC(=O)C1=C(c2ccc(-c3ccccc3)c(F)c2)C[C@@H]2CC[C@H]1N2C(=O)N1CCOCC1`, the Potency result was “inactive”.
On to `COC(=O)C1=C(c2ccc(OC(F)(F)F)cc2)C[C@@H]2CC[C@H]1N2C(=O)N1CCC(C)CC1`, for which the Potency result was “inactive”.
Consider `COC(=O)C1=C(c2ccc(-c3ccccc3)c(F)c2)C[C@@H]2CC[C@H]1N2C(=O)NCC1CC1`, for which the Potency result is “inactive”.
Consider `O=C(C1CCN(c2nc3ccc(Br)cc3s2)CC1)N1CCC2(CC1)OCCO2`, for which the Potency entry is “inactive”.
On to `CN(C)CC1Oc2ccccc2OC1(O)c1ccccc1` (stereo not given), for which the Potency result is “inactive”.
The value for `C[C@H]1O[C@@H](OC2CC[C@]3(C=O)[C@H]4CC[C@]5(C)[C@@H](C6=CC(=O)OC6)CC[C@]5(O)[C@@H]4CC[C@]3(O)C2)CC2OC(C)(C)OC21` (stereo not given in full) was “inactive”; that for `N#CC(C#N)=NNc1ccc(-n2ccc(C(F)(F)F)n2)cc1` was “inactive”; that for `CC(=O)c1ccc2c(c1)C1C(Cl)C(Sc3ccccc3[N+](=O)[O-])CC1C(C(=O)O)N2` (stereo not given) was “inactive”.
Regarding `COc1cc2c(cc1/C=C/[N+](=O)[O-])OCO2`, the Potency entry is “inactive”.
In the case of `C[C@]12CC[C@H]3C(CCC4(O)CC(O)CC[C@]34C=O)C1=CC[C@H]2c1ccc(=O)oc1` (stereo not given in full), the Potency result was “inactive”.
